Survival data for 96 compounds are collected here from PubChem BioAssay AID463173 (ICCB-Longwood Screening Facility, Harvard Medical School, 2010).

The whole screen tested about 52,000 compounds, of which about 4,300 (8.3%) were called active. What follows is part of a selection rich in actives, with near analogues and random picks from the rest. Values without a mark were called inactive. Rule as the data show it: active = survival mostly below about 52% (no sharp cut-off); inactive = mostly above about 56%.

The assay relates to DeltatarO mutant. Briefly: S. aureus survival, RN4220 and DeltatarO strains – OD600, teichoic acid synthesis inhibitors, primary screen (AID 463173). Particulars: S. aureus RN4220 wild type/DeltatarO growth, OD600, 18 h, stronger effect = lower value, screened at 18.75 µg/mL (by protocol).
Turning to `CSc1oc(-c2cccs2)nc1S(=O)(=O)c1ccc(Br)cc1`, the survival was 56%.
Next, `COc1ccccc1CNC(=O)CSc1ncc2c(n1)-c1ccccc1N(Cc1ccc(C)cc1)S2(=O)=O`: 64%; `CN(C(=O)c1nn(C)c2c1CS(=O)(=O)c1ccccc1-2)c1cccc(Cl)c1`: 64%; `CCC1CN(C(=O)N2CCC(C(=O)Nc3cc(C)ccc3C)CC2)c2ccccc2O1` (stereo unspecified): 98%.
For the compound `CC(C)Cn1c(SCc2cccc(F)c2)nc2ccsc2c1=O`, the survival is 74%.
Regarding `COc1cc(Cn2c(=O)sc3ccccc32)ccc1OCCC(C)C`, the survival was -2% (active).
With `CCOc1ccccc1-n1nnc(-c2nc(-c3ccccc3C)no2)c1C`, the survival is 96%.
Take `CCCc1nc2sc3c(N4CCC(C)CC4)ncnc3c2c2c1CCCC2`: the survival is 61%.
Regarding `Cn1c(=O)c2c(-c3ccccc3Br)n(CCc3ccccc3)cc2n(C)c1=O`, the survival is 45% (active).
Next, `CCN(CC)c1ncnc2c1cnn2-c1cc(Cl)ccc1C`: -5% (active); `COc1ccc(NC(=O)C2=C(C)C(=O)OC23CCN(C(C)C)CC3)cc1Cl`: 83%; `COc1ccc2[nH]cc(CCN=C(NC(=O)c3ccccc3F)Nc3nc(C)cc(C)n3)c2c1`: 99%.
Next, `Cc1cc(NC(=O)CSc2nc(-c3ccccc3C)nc3c2c(=O)n(C)c(=O)n3C)no1`: 67%.
Next, `CCCCNC(=O)C1CCCN(Cc2nc(-c3ccc(Cl)cc3)oc2C)C1` (stereo unspecified): 77%; `Cc1ccc(Cn2cc(CCC(=O)NC3CCC(C)CC3)c3ccccc32)cc1` (stereo unspecified): 74%.
With `COc1ccc(NC(=O)CC2C(=O)N(c3ccc(C)cc3)C(=O)N2CCc2ccccc2)cc1` (stereo unspecified), the survival is 62%.
For `Cc1ccc(-n2nc(C)c3nc(CCC(=O)Nc4ccc(F)cc4)c(=O)n(C)c32)cc1` the value was 73%; for `Cc1cccn2c(=O)c3cc(C#N)c(=O)n(-c4nnc(SCc5ccccc5F)s4)c3nc12`, 70%; for `Cc1ccc(-c2nc(CS(=O)CC(=O)N3CCN(c4ccccc4)CC3)c(C)o2)cc1` (stereo unspecified), 62%.
On to `CN1CCC(OC(=O)COc2ccc(F)cc2)CC1`, for which the survival is 79%.
Consider `CCc1ccccc1N(C)C(=O)c1cc2c(Cl)nc3ccc(C)cc3c2s1`, for which the survival was -4% (active).
Turning to `O=S(=O)(c1ccc(OC(F)(F)F)cc1)N1CCC(c2nc3ccccc3s2)CC1`, the survival was 65%.
Consider `COc1ccc(Br)cc1CNC(=O)CCC(=O)N1CCSc2ccccc21`, for which the survival is 41% (active).
For `Cc1c(-c2nc(-c3ccccc3F)no2)nnn1-c1cc(F)ccc1F`, the survival is 84%.
`Cc1ccc2c(c1)N(C(=O)N1CCC(C(=O)NCc3cccs3)CC1)CC(C)O2` (stereo unspecified): the survival is 91%.
For `O=C(Nc1c(C(=O)N2CCN(c3ccc(F)cc3)CC2)oc2ccccc12)c1ccco1`, the survival was 74%.
Consider `CCc1nn2c(=O)cc(COC(=O)CNC(=O)c3ccccc3)nc2s1`, for which the survival was 123%.
In the case of `COc1ccccc1NC(=O)C1=C(C)Nc2nc3ccccc3n2C1c1ccccc1Cl` (stereo unspecified), the survival is 62%.
As for `CN(C)S(=O)(=O)n1cc(/C=C(\NC(=O)c2ccccc2)C(=O)NCCCn2ccnc2)c2ccccc21`, the survival was 104%.
For `CCN(CC)C(=O)CSc1nc2ccccc2c(=O)n1Cc1ccco1`, the survival is 77%.
Consider `COc1ccc(CNc2nc(-c3ccco3)nn2S(=O)(=O)c2ccc3ccccc3c2)cc1OC`, for which the survival was 58% (active).
As for `COC(=O)Cc1c(C)c2cc3c(c(C)c2oc1=O)OCN(CCc1ccc(F)cc1)C3`, the survival was 44%.
Consider `N#CC1=C(N)SC(N)=C(C#N)C1CCC1CCCCC1`, for which the survival is 2% (active).
In the case of `O=C1C(=Cc2ccc3c(c2)OCO3)C(=O)c2ccccc21`, the survival was 64%.
Regarding `CC(=O)Nn1c(C)nc2ccccc2c1=O`, the survival was 75%.
Regarding `CCOC(=O)c1ccc(NC(=O)c2nsc3ccccc23)cc1`, the survival was 60%.
For the compound `CCc1ccc(S(=O)(=O)c2nnn3c2nc(NCCNC(C)=O)c2cc(Cl)ccc23)cc1`, the survival was 74%.
With `O=C(CNS(=O)(=O)c1cccs1)N1CCN(c2cccc(C(F)(F)F)c2)CC1`, the survival is 83%.
Regarding `CCOc1ccc(NC(=O)CN(c2ccc(Cl)cc2C)S(=O)(=O)c2ccccc2)cc1`, the survival is 45% (active).
Turning to `CCC(C)NC(=O)c1c(C)oc2ncn(CC(C)C)c(=O)c12` (stereo unspecified), the survival is 79%.
Turning to `COc1ccc(-c2noc(CNC(=O)c3ccc(OC)cc3OC)n2)cc1`, the survival is 62% (active).
Next, `CC1CCN(C(=O)c2cc3c(=O)n(C)c4ccccc4c3s2)CC1`: 88%; `CCn1cc(C(=O)N2CCN(c3cc(Cl)ccc3C)CC2)c2cc(OC)c(OC)cc2c1=O`: 64%; `CCC1CN(C(=O)N2CCC(C(=O)NCCN(CC)CC)CC2)c2cc(C)ccc2O1` (stereo unspecified): 94%.
On to `COc1cccc2cc(C(=O)N3CCCCC3)c(=O)oc12`, for which the survival was 85%.
Next, `COc1ccccc1N1CCN(C(=O)CSc2nc3ccccc3nc2Cc2ccccc2)CC1`: 101%; `COc1ccc(NC(=O)CSc2cc(-c3ccccc3)nc(C)n2)cc1`: 94%.
In the case of `CCCCOc1cccc(C(=O)Nc2cccc(-c3nc4ncccc4o3)c2C)c1`, the survival is 47%.
Next, `O=C(CSc1nc2c([nH]c3ccccc32)c(=O)n1-c1ccc(Cl)cc1)N1CCCCCC1`: 76%.
Turning to `COC(=O)c1ccc(NC(=O)CSc2nc3ccc(OC)cc3[nH]2)cc1`, the survival is 184%.
Regarding `O=C(c1ccc(Cl)cc1)N1CCN(CCc2ccncc2)CC1`, the survival was 103%.
For `Cc1cc(C)cc(NS(=O)(=O)c2ccc3[nH]cc(C(=O)N4CCCCCC4)c(=O)c3c2)c1`, the survival was 85%.
Regarding `CCn1cc(C(=O)NCCc2ccc(Cl)cc2)c(=O)c2cc(S(=O)(=O)N3CCc4ccccc4C3)ccc21`, the survival was 54% (active).
With `COc1ccc(C(=O)NCc2ccc3c(c2)CCN3C(=O)c2ccc(Cl)cc2)c(OC)c1`, the survival is 94%.
In the case of `CCOC(=O)C1CCCN(S(=O)(=O)c2ccc(N3CCCCS3(=O)=O)cc2)C1` (stereo unspecified), the survival is 55%.
With `CCOc1cccc2sc(N(Cc3cccnc3)C(C)=O)nc12`, the survival is 89%.
As for `COCCCNc1c2c(nc3ccccc13)CCC2`, the survival is 125%.
For `COc1ccc2nc(SCC(O)c3cccc(Br)c3)[nH]c2c1` (stereo unspecified) the value was 76%; for `Cc1cccc(Nc2c(-c3ccsc3)nc3nc(C)cc(C)n23)c1`, 130%; for `COc1ccc(-c2nc3ccccc3n3c(-c4cccc(C)c4)c4c(=O)n(C)c(=O)n(C)c4c23)cc1`, 71%.
`CCc1ccc(CN(Cc2ccco2)C(=O)c2ccccc2Cl)cc1`: the survival is 46% (active).
Regarding `Cc1ccc(C(=O)CC2(O)C(=O)N(CCc3ccccc3)c3ccc(Cl)cc32)cc1` (stereo unspecified), the survival is 17% (active).
Consider `O=C(COc1ccccc1)Nc1sc2c(c1C(=O)Nc1ccccc1Cl)CCCCC2`, for which the survival is 56% (active).
Consider `O=C1CC(c2nc(-c3ccc(Cl)cc3)no2)CN1c1ccc2c(c1)OCCO2` (stereo unspecified), for which the survival is 115%.
For `Cc1ccc(CN(Cc2ccco2)C(=O)COc2c(C)cc(C)cc2C)cc1` the value was 54%; for `Cc1ccc(S(=O)(=O)NCCc2nnc3ccc(SCc4ccc(F)cc4)nn23)cc1`, 112%; for `Cc1cc(C)c(NC(=O)Cn2c(=O)n(-c3cccc(C(F)(F)F)c3)c(=O)c3c(C)c(C)sc32)c(C)c1`, 92%.
Turning to `CC1CCCN(c2nc(-c3ccccc3O)nc3ccccc23)C1` (stereo unspecified), the survival was -6% (active).
For the compound `O=C(CN1C(=O)c2ccccc2Sc2ccc(C(=O)N3CCOCC3)cc21)Nc1ccc(Cl)cc1F`, the survival was 94%.
Regarding `Cc1ccc(-n2nc3ccc(NC(=O)Cc4ccc(Cl)cc4)cc3n2)cc1`, the survival was 79%.
With `Cc1ccc(NC(=O)CCCn2c(=O)c3cccn3c3ccccc32)c(C)c1`, the survival was 49%.
For `COCCNc1c(-c2ccccc2)nc2cc(C)ccn12`, the survival was 69%.
For `CCCCN(CC)CCNC(=O)Cn1c(=O)c2cccn2c2cccnc21`, the survival was 80%.
Consider `COc1cc(NC(=O)N2CCC3(CC2)Nc2cc(F)ccc2-n2cccc23)cc(OC)c1OC`, for which the survival was 105%.
Next, `COc1ccc(NC(=O)c2cnn(-c3ccc(C)cc3)c2-n2cccc2)cc1Cl`: 69%.
For `CCOc1ccccc1CNC(=O)c1cccn1-c1nnc(N2CCCCC2)s1`, the survival is 131%.
On to `CCC(=O)OCCN1C(=O)c2ccccc2C1=O`, for which the survival was 91%.
For `CC1=C(c2ccc(C)c(C)c2)S(=O)(=O)N=C1N1CCC(C(=O)N2CCCCC2)CC1`, the survival was 109%.
`CCCN(CCC)CC(O)Cn1cc(/C=C/C(=O)c2ccc(Br)cc2)c2ccccc21` (stereo unspecified): the survival is 66%.
As to `O=C(CCCCCn1c(=O)[nH]c2ccsc2c1=O)NCc1ccccc1`, the survival was 89%.
Turning to `O=C(Cn1nnc2sc3c(c2c1=O)CCCC3)Nc1ccc(F)c(Cl)c1`, the survival is 36% (active).
For `CCOc1ccc(-n2nc(CO)c(C(=O)NCC(c3ccccc3)c3ccccc3)n2)cc1`, the survival is 48%.
Take `Cc1ccc(NC(=O)Cn2nc(N3CCN(c4ccccc4)CC3)ccc2=O)cc1F`: the survival was 83%.
For `COc1cccc2cc(-c3nc(-c4ccc(Cl)cc4)cs3)c(=O)oc12` the value was 83%; for `CCOc1ccc(C(CC(=O)Nc2cc(C)c(Cl)cc2OC)N2Cc3ccccc3C2=O)cc1OC` (stereo unspecified), 70%.
Next, `Cc1ccc(CC(=O)NCc2nc(-c3ccccc3)no2)cc1`: 77%; `COc1ccc(-c2nc(CSCC(=O)N3CCN(c4cc(Cl)ccc4C)CC3)c(C)o2)cc1`: -4% (active); `Cc1ccc2c(CNCCc3ccc(Cl)cc3)c(C(=O)O)n(Cc3ccc(F)cc3)c2c1`: 8% (active).
`Cc1ccc2c(=O)cc(C(=O)N(Cc3ccc(N(C)C)cc3)C3CCS(=O)(=O)C3)oc2c1` (stereo unspecified): the survival was 115%.
Consider `CCc1ccc(NC(=O)CSc2nc3nccnc3c(=O)n2CCc2c[nH]c3ccccc23)cc1`, for which the survival is 88%.
With `Cc1ccc(-c2nc3ccccc3s2)cc1NC(=O)COc1ccccc1`, the survival is 54%.
With `CCN(CC)CC(C)CNC(=O)c1cc(-c2ccc(Br)s2)nc2ccccc12` (stereo unspecified), the survival was 31% (active).
As to `Cc1ccc(-c2nnc3ccccc3c2C(=O)Nc2ccc(F)cc2)cc1`, the survival was 100%.
For `CC(=O)NCCNC(=O)c1ccc2c(=O)n(CCc3ccccc3)c(=O)[nH]c2c1` the value was 83%; for `COc1ccc(C2=NC3(CCCCCC3)N(CC(=O)Nc3cccc(Cl)c3)C2=O)cc1`, 68%.
Turning to `CC(C)Nc1ccc(-c2nc(-c3ccccn3)no2)cc1[N+](=O)[O-]`, the survival is 38% (active).
